Shown are actives, neighbours in structure and some others; about 1.8% of the full set was active somewhere.
GC-A act – GC-A stimulated cGMP production enhancers – HEK293 GC-A cells, cGMP TR-FRET, EC30 ANP, primary screen; hit rate 0.14% among 370,000; Atrial natriuretic peptide receptor 1 (Homo sapiens), P16066; AID 1671463, 2021; 0% at EC30 ANP, 100% saturating ANP; activation, % at 10 µM; in the data active means activation above about 40%
Target sequence (P16066 whole entry, looked up): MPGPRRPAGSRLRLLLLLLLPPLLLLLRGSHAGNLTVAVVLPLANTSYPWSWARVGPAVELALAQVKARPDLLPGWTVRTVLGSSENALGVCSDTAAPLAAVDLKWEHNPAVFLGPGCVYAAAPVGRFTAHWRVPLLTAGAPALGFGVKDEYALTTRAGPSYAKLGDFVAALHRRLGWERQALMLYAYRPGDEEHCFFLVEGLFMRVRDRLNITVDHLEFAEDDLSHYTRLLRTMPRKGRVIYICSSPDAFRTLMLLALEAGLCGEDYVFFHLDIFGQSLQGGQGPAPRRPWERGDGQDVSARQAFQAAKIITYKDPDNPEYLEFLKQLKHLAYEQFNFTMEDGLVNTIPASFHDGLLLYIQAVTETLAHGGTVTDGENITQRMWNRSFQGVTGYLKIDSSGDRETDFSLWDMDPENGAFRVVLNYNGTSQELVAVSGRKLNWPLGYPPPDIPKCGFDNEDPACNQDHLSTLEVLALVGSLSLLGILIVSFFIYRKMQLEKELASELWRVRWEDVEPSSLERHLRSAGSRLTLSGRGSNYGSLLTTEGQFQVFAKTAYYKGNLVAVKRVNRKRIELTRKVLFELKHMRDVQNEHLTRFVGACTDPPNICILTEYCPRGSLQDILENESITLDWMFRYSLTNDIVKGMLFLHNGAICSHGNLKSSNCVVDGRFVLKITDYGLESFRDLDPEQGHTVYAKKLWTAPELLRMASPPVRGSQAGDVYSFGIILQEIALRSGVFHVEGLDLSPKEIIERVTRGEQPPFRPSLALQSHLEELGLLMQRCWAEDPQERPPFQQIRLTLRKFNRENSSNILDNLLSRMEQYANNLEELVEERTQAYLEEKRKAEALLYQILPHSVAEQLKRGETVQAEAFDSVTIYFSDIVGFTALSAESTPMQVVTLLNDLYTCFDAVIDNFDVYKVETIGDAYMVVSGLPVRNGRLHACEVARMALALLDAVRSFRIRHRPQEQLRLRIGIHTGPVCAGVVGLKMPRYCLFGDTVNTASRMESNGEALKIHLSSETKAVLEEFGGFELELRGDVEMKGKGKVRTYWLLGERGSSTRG
MsrA act – bovine MsrA enzyme activators, primary screen, biochemical, absorbance, HTS | Methionine sulfoxide reductase A (Bos taurus) | purified bovine MsrA, absorbance read-out | activation, % at 10.6 µM | hit rate 0.3% among 360,000; in the data active means activation above about 7.5%;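 further: 0% = vehicle and 100% = reference activator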
GC-B act – human GC-B receptor activators, primary screen, HEK293 GC-B cells, cGMP TR-FRET, EC30 CNP | Atrial natriuretic peptide receptor 2 (Homo sapiens), P20594 | 0% at EC30 CNP, 100% saturating CNP | AID 1920062, 2024 | activation, % at 10 µM | hit rate 0.11% among 370,000;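 active means activation at 10 µM reaching about 35% in either raw or pattern-adjusted values, limit read from the data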
MsrA inhibitor – bovine MsrA enzyme inhibitors, primary screen, biochemical, absorbance, HTS; Methionine sulfoxide reductase A (Bos taurus); purified bovine MsrA, absorbance read-out; inhibition, % at 15.5 µM; hit rate 0.75% among 360,000; in the data active means inhibition above about 4.5%;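 further: 0% = vehicle wells with enzyme and 100% = reference inhibitor wells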
m5-HT2A agonist – mouse Htr2a agonists via beta-arrestin recruitment, primary screen, cell-based, luminescence | CHO-K1 mHTR2A beta-arrestin complementation; percent of 30 µM serotonin response | activation, % at 7.6 µM | hit rate 0.66% among 360,000;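 active means activation above a run cutoff, the mean activation of all tested compounds plus 3 SD, cut at about 14% in these data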;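 further: 0% = plate median of compound wells and 100% = 30 µM serotonin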
OPRM1 ag – OPRM1 agonists via beta-arrestin recruitment, confirmation, counter-screen for mouse HTR2A agonist project, cell-based, luminescence, single concentration | U2OS OPRM1 beta-arrestin PathHunter; DMSO 0%, DAMGO 9.3 µM 100% | shares compounds with m5-HT2A agonist | hit rate 5.3% among 2,300 | activation, % at 9.3 µM;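 active means mean activation above the mean of DMSO-only wells plus 3 SD, cut at about 0.5% in these data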
m5-HT2A ag conf – mouse HTR2A agonists, beta-arrestin recruitment, confirmation, cell-based, luminescence, CHO-K1 PathHunter, triplicate; AID 624381, 2012; shares compounds with m5-HT2A agonist; DMSO 0%, 30 µM serotonin 100%; activation, % at 7.6 µM; hit rate 19% among 2,300;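 active means mean activation across triplicates above the hit threshold derived in the original primary screen, cut at about 15% in these data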
The depositor's hits bear a star.

What do the screens show for `O=C(CCc1ccccc1)N[C@H]1[C@@H](O)CCC[C@]12C(=O)N(Cc1ccccc1)c1ccccc12`?
GC-A act: -15; GC-B act: -13

How did Cc1c(NC(=O)c2ccccc2NC(=O)COc2ccccc2)cccc1C(=O)O do in these assays?
GC-A act: 0; MsrA act: 0; GC-B act: 3; MsrA inhibitor: 0; m5-HT2A agonist: 17*; OPRM1 ag: 0; m5-HT2A ag conf: 0

Results for Cc1noc(C)c1S(=O)(=O)Nc1ccc2c(c1)C(=O)N([C@H](C)CO)C[C@H](C)[C@@H](CN(C)C(=O)NC1CCCCC1)O2 ?
GC-A act: 1; MsrA act: -12; GC-B act: 5; MsrA inhibitor: 0; m5-HT2A agonist: 15*; OPRM1 ag: -1; m5-HT2A ag conf: -1

How did COc1cc(NC(=O)Cc2ccccc2)c(C(=O)O)cc1OC do in these assays?
GC-A act: 1; MsrA act: -1; GC-B act: 2; MsrA inhibitor: 1; m5-HT2A agonist: -2

What do the screens show for `COc1ccc(-c2noc(CN(C(=O)c3ccc4c(c3)OCO4)C(C)C)n2)cc1OC`?
GC-A act: 5; MsrA act: -5; GC-B act: 1; MsrA inhibitor: 0; m5-HT2A agonist: 16*; OPRM1 ag: -1; m5-HT2A ag conf: -3

Results for N#Cc1ccc2nc(-c3ccc(CN4CCC(c5nc6ccccc6[nH]5)CC4)cc3)c(-c3ccccc3)nc2c1 ?
GC-A act: 0; GC-B act: -4; MsrA inhibitor: 0

What do the screens show for `CSCCC(=O)N1CC[C@@H](N2CCN(c3ccccc3F)CC2)[C@H](O)C1`?
GC-A act: -1; MsrA act: -2; GC-B act: 2; MsrA inhibitor: -1; m5-HT2A agonist: 15*; OPRM1 ag: -1; m5-HT2A ag conf: 45*

Results for COc1ccc(S(=O)(=O)N(C)CC(=O)N2CCCCCC2)cc1 ?
GC-A act: 4; MsrA act: -3; GC-B act: -4; MsrA inhibitor: 1; m5-HT2A agonist: 36*; OPRM1 ag: -1; m5-HT2A ag conf: 4

How did COC(=O)[C@]12C[C@H](CC(=O)NCC3CCCCC3)C(=O)N(Cc3ccco3)C1=C[C@H](C(C)(C)C)O[C@@H]2C do in these assays?
GC-A act: -32; GC-B act: -28

What do the screens show for `COc1cc(/C=N/Nc2ccc(C(=O)O)cc2)cc(OC)c1OC`?
GC-A act: 1; MsrA act: -2; GC-B act: -4; MsrA inhibitor: 3; m5-HT2A agonist: -2

Results for O=C(/C=C/[C@H]1O[C@@H](n2ccc(=O)[nH]c2=O)[C@H](O)[C@@H]1O)NCCN1CCCCC1 ?
GC-A act: -3; MsrA act: -10; GC-B act: 1; MsrA inhibitor: 1; m5-HT2A agonist: 16*; OPRM1 ag: -1; m5-HT2A ag conf: -3

What do the screens show for `CC(C)c1cc(C(C)C)c(S(=O)(=O)N2CCCC(C(=O)N3CCN(Cc4ccccc4)CC3)C2)c(C(C)C)c1` (stereo not given)?
GC-A act: 2; GC-B act: -3

What do the screens show for `OC(COCC1COc2ccccc2O1)CN1CCN(c2ccccc2F)CC1` (stereo not given)?
GC-A act: 3; MsrA act: -5; GC-B act: -4; MsrA inhibitor: 0; m5-HT2A agonist: 15*; OPRM1 ag: 0; m5-HT2A ag conf: 36*

What do the screens show for `CCCCN1C(=O)CC2CCOC21C` (stereo not given)?
GC-A act: 0; MsrA act: -2; GC-B act: -4; MsrA inhibitor: 0; m5-HT2A agonist: 21*; OPRM1 ag: -1; m5-HT2A ag conf: -3

Compound activity deposited in PubChem BioAssay by several laboratories.
